Reference: PubChem BioAssay (Tox21)
Calls of active or inactive are those of the source. Entries that show only a call come without a potency. Calls follow the shape of the dose curve; as a rule, active = well fitted curve in the direction sought with a large enough effect in the repeat runs; inconclusive = weak or mixed curves; inactive = flat fitted curve, though single readings scatter.

assay: qHTS assay to test for compound auto fluorescence at 590 nm (red) in HepG2 cells (AID 720674); details: HepG2 autofluorescence, red 540/590 nm, 1 h; series mostly up to 91.3 µM
Method in brief: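 We screened compounds on adherent HepG2 cells, incubating them for an hour at 37 C in 5% CO2 before reading emission at 590 nm under 540 nm excitation; values reflect equivalence to Rose Bengal sodium fluorescence.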

Q: Which Potency does the source give for `O=C1CCc2cc(OCCCCc3nnnn3C3CCCCC3)ccc2N1` here?
A: inactive

Q: Which Potency does the source give for `CCCNCCC` here?
A: inactive

Q: For `CC(C(=O)O)c1ccc2c(c1)[nH]c1ccc(Cl)cc12` (configuration not stated), which Potency is on record?
A: inactive

Q: For `O=C1CCc2ccc(OCCCCN3CCN(c4cccc(Cl)c4Cl)CC3)cc2N1`, which Potency is on record?
A: inactive

Q: Which Potency does the source give for `COC(=O)C1=C(C)NC(C)=C(C(=O)OCCN2CCN(C(c3ccccc3)c3ccccc3)CC2)C1c1cccc([N+](=O)[O-])c1` (configuration not stated) here?
A: inactive

Q: For `C#C[C@]1(OC(C)=O)CC[C@H]2[C@@H]3CCC4=C[C@@H](OC(C)=O)CC[C@@H]4[C@H]3CC[C@@]21C`, which Potency is on record?
A: inactive

Q: With `Nc1nc(-c2ccccc2)cs1` as the molecule, how does the Potency read?
A: inactive

Q: Which Potency does the source give for `CC1(C)[C@@H](O)CC[C@]2(C)[C@H]3C(=O)C=C4[C@@H]5C[C@@](C)(C(=O)O)CC[C@]5(C)CC[C@@]4(C)[C@]3(C)CC[C@@H]12` here?
A: inactive

Q: With `CCc1cccc(CC)c1NC(=O)CN(CC(=O)O)CC(=O)O` as the molecule, how does the fluorescence, relative to Rose Bengal read?
A: 0.215% [at 18.6 µM] (inactive)

Q: With `Cc1c(C)c2c(c(C)c1OC(=O)c1cccnc1)CC[C@@](C)(CCC[C@H](C)CCC[C@H](C)CCCC(C)C)O2` as the molecule, how does the Potency read?
A: inactive

Q: Which Potency does the source give for `CN1CCC[C@@H]1CCO[C@](C)(c1ccccc1)c1ccc(Cl)cc1` here?
A: inactive

Q: Which Potency does the source give for `O=c1oc2cc(O)ccc2c2oc3cc(O)ccc3c12` here?
A: inactive

Q: Which Potency does the source give for `Clc1ccnc(Cl)n1` here?
A: inactive

Q: For `O=C1c2ccccc2C(=O)N1SC1CCCCC1`, which Potency is on record?
A: inactive

Q: For `CNc1ccc([N+](=O)[O-])cc1`, which Potency is on record?
A: inactive

Q: For `CCOC(=O)c1ccc(C2CCC(NC[C@H](O)COc3ccc(O)c(NS(C)(=O)=O)c3)CC2)cc1` (some centres not stated), which Potency is on record?
A: inactive

Q: With `CN(C)c1ccc(C(=C2C=CC(=[N+](C)C)C=C2)c2ccc(N(C)C)cc2)cc1` as the molecule, how does the Potency read?
A: inactive
